# Reference: paper PMC12864922, “TDP-43 directly inhibits mRNA accumulation in neurites through modulation of mRNA stability”
# In all, about 9,900 sequences were measured (“r (bound/input frequency ratio)”: median about 0.7, highest 2% from about 6.5 on). Shown is part of a subset that was picked to be rich in the highest values.
# B1: ENSMUSG00000043670.63|Diras1 (ssRNA)
# RNA: GGGAGUUCUACAGUCCGACGAUCGCUUCGAUAUCCGCAUGCUAAGACCUCUCCCUCUAUAUCUCUUUGCUCCCCCACCCCCAUUCUAUCUGCACCCCACAACCACACACUGGAGGUUUGAUCCCUGUGGAUCUGAAAACAGGGACCUGGCUAAGGAACUGCUCAUCCCAGUCAGGCCCAGAGAGGUUACCUUGCCUCUCCAUCUCUGUCCCUGUGUGCCCAGCCAUGCCCACUGUCCCUGUCCCUCACAUUCUAUCACUGUGACCUCUGGGGAGUGCCCAUUGACCUCAUCUUCCUUCACUAACUCUUGCGGUCGCACUAGUGUGGAAUUCUCGGGUGUCAAGG
# B2: ENSMUSG00000058297.300|Spock2 (ssRNA)
# RNA: GGGAGUUCUACAGUCCGACGAUCGCUUCGAUAUCCGCAUGCUAAGGGCCACCCUGAUGCCCAGGAAGAGUGAGGGCAGCCCCCUGUGUGGUGGAAGAGGCUGGGCAGCUAGCUACUGGGGACCUUGUGCUGAGGCUUCCAGGACAAAGCCCCAGUCUGGCUCUCCCCCAGCCUCUCAGGGGCACUGGCUGGUCACAUCCACUGAGUAUUGAUCGGUUGGACUUUAGGGAAGAGCCUCCUCCUUCCCAUUCCUUUCUGCCACCCUGGAAUGGCCACCUUAAUCGUCAUCUCCUCGGGGGGAAUACUCUUGCGGUCGCACUAGUGUGGAAUUCUCGGGUGUCAAGG
# B3: ENSMUSG00000031028.551|Tub (ssRNA)
# RNA: GGGAGUUCUACAGUCCGACGAUCGCUUCGAUAUCCGCAUGCUACCUGGUUUCCCUUCUCAGCAGUCCUGGCCUCCCCUUCUCUGUAUUCCUUGCCCCAGCUACGAUAUCCUCAUGGGAUUUCAGGAUGCCAGGUGCCAUCAAAGCAUGCUUUUUUGUGGUGCCUAGCACUGUGACUGGGGCCCAACUGCCCUGCAGAGUUGGGACCUUGCACUGCCCUAGACCCUGGCUUUAGAUCUGCUUCAGUCUCCAGAACAGGCUAUGGGAUAGAUUUUUCUUUCAGUUUAUGGCCACCUGCCCAAAUUCUCUUGCGGUCGCACUAGUGUGGAAUUCUCGGGUGUCAAGG
# B4: ENSMUSG00000028439.8|Fam219a|14:18;220:226 (ssRNA)
# RNA: GGGAGUUCUACAGUCCGACGAUCGCUUCGAUAUCCGCAUGCUAAACCCCACCUGCAACACAUGUCAGGCCACUUCCUCCACCGCCUGCCACAUUCAGUAGUGGGCGGGGUCGCCGCGGUGCACGGGGCGCUGACCUGGGCCCGGUGGGAUGCAGCAGGAGAGACCCCUACCCUGCUGGUCCACUGGUCCCCAGCCCCGCGCCUCUUAGAGCCGCCAACCUCGUAACAGUCAUUGCUUCCUCCUAUGGUAGGACGUGUACCUCACACACAUCAAGGAGCCGGAGAAACCAAAACCGGGUCUGUCCUCUUGCGGUCGCACUAGUGUGGAAUUCUCGGGUGUCAAGG
# B5: ENSMUSG00000034801.23|Sos2 (ssRNA)
# RNA: GGGAGUUCUACAGUCCGACGAUCGCUUCGAUAUCCGCAUGCUAGAUUCCACGCAGCUGUCACUUGCUCAGCUCCAGUCACAGCAGCCUUGCUCAUCUUCCAGCUCCUCCUGUCCCACCAAGGCAGAAUUCAAGCCCUCUCUUACCAAAGCUGCCACCAAAGACUUACAAACGGGAGCUUUCCCACCCGCCACUGUAUAGACUGCCUCUGCUGGAAAAUGCAGAAACUCCUCAAUGACCUUGGCCAUAUGUAGUCAUUGACACUGGAAUAGUAUUUGUAAAGGUUUUUAAUUUAUUCAAAAAGACUCUUGCGGUCGCACUAGUGUGGAAUUCUCGGGUGUCAAGG
# B6: ENSMUSG00000028439.139|Fam219a (ssRNA)
# RNA: GGGAGUUCUACAGUCCGACGAUCGCUUCGAUAUCCGCAUGCUAUCUGCCUCAUCCCCACACCGCCCUGCCACCCCCAGUCUUCUGUCUAUUGGUUCCAGGCUGGAAGCAAGAGAUAAGGCUGGCCUCCUGUGCCCCAUUGCCAUUUCACCCUAGCUCAAAGUCCAGGAGCCAGGCUUCCAGAAAGGCUCUUCAAGAGCAAGCUUAAGGAAAUACAGUGAGCCAAGUGGCUGUAUGAUAUGGUAUGGUAUGGUAUGGUAUGGUAUGGUAUGGUAUGCACAUGUGUGUGCAUGUGUGUGUGCCUGCUCUUGCGGUCGCACUAGUGUGGAAUUCUCGGGUGUCAAGG
# B7: ENSMUSG00000028439.143|Fam219a (ssRNA)
# RNA: GGGAGUUCUACAGUCCGACGAUCGCUUCGAUAUCCGCAUGCUAGCCACCCCCAGUCUUCUGUCUAUUGGUUCCAGGCUGGAAGCAAGAGAUAAGGCUGGCCUCCUGUGCCCCAUUGCCAUUUCACCCUAGCUCAAAGUCCAGGAGCCAGGCUUCCAGAAAGGCUCUUCAAGAGCAAGCUUAAGGAAAUACAGUGAGCCAAGUGGCUGUAUGAUAUGGUAUGGUAUGGUAUGGUAUGGUAUGGUAUGGUAUGCACAUGUGUGUGCAUGUGUGUGUGCCUGUGUGUGUGCGUGUGCGUGUGUGUACUCUUGCGGUCGCACUAGUGUGGAAUUCUCGGGUGUCAAGG
# B8: ENSMUSG00000028439.146|Fam219a (ssRNA)
# RNA: GGGAGUUCUACAGUCCGACGAUCGCUUCGAUAUCCGCAUGCUAUCUAUUGGUUCCAGGCUGGAAGCAAGAGAUAAGGCUGGCCUCCUGUGCCCCAUUGCCAUUUCACCCUAGCUCAAAGUCCAGGAGCCAGGCUUCCAGAAAGGCUCUUCAAGAGCAAGCUUAAGGAAAUACAGUGAGCCAAGUGGCUGUAUGAUAUGGUAUGGUAUGGUAUGGUAUGGUAUGGUAUGGUAUGCACAUGUGUGUGCAUGUGUGUGUGCCUGUGUGUGUGCGUGUGCGUGUGUGUAUGUGUGUGCGUGUGUGUGCUCUUGCGGUCGCACUAGUGUGGAAUUCUCGGGUGUCAAGG
# B9: ENSMUSG00000028439.144|Fam219a (ssRNA)
# RNA: GGGAGUUCUACAGUCCGACGAUCGCUUCGAUAUCCGCAUGCUACCCAGUCUUCUGUCUAUUGGUUCCAGGCUGGAAGCAAGAGAUAAGGCUGGCCUCCUGUGCCCCAUUGCCAUUUCACCCUAGCUCAAAGUCCAGGAGCCAGGCUUCCAGAAAGGCUCUUCAAGAGCAAGCUUAAGGAAAUACAGUGAGCCAAGUGGCUGUAUGAUAUGGUAUGGUAUGGUAUGGUAUGGUAUGGUAUGGUAUGCACAUGUGUGUGCAUGUGUGUGUGCCUGUGUGUGUGCGUGUGCGUGUGUGUAUGUGUGCUCUUGCGGUCGCACUAGUGUGGAAUUCUCGGGUGUCAAGG
# B10: ENSMUSG00000028439.142|Fam219a (ssRNA)
# RNA: GGGAGUUCUACAGUCCGACGAUCGCUUCGAUAUCCGCAUGCUACGCCCUGCCACCCCCAGUCUUCUGUCUAUUGGUUCCAGGCUGGAAGCAAGAGAUAAGGCUGGCCUCCUGUGCCCCAUUGCCAUUUCACCCUAGCUCAAAGUCCAGGAGCCAGGCUUCCAGAAAGGCUCUUCAAGAGCAAGCUUAAGGAAAUACAGUGAGCCAAGUGGCUGUAUGAUAUGGUAUGGUAUGGUAUGGUAUGGUAUGGUAUGGUAUGCACAUGUGUGUGCAUGUGUGUGUGCCUGUGUGUGUGCGUGUGCGUGCUCUUGCGGUCGCACUAGUGUGGAAUUCUCGGGUGUCAAGG
# B11: ENSMUSG00000028439.145|Fam219a (ssRNA)
# RNA: GGGAGUUCUACAGUCCGACGAUCGCUUCGAUAUCCGCAUGCUACUUCUGUCUAUUGGUUCCAGGCUGGAAGCAAGAGAUAAGGCUGGCCUCCUGUGCCCCAUUGCCAUUUCACCCUAGCUCAAAGUCCAGGAGCCAGGCUUCCAGAAAGGCUCUUCAAGAGCAAGCUUAAGGAAAUACAGUGAGCCAAGUGGCUGUAUGAUAUGGUAUGGUAUGGUAUGGUAUGGUAUGGUAUGGUAUGCACAUGUGUGUGCAUGUGUGUGUGCCUGUGUGUGUGCGUGUGCGUGUGUGUAUGUGUGUGCGUGCUCUUGCGGUCGCACUAGUGUGGAAUUCUCGGGUGUCAAGG
# B12: ENSMUSG00000004113.108|Cacna1b|97:101;113:118;234:238 (ssRNA)
# RNA: GGGAGUUCUACAGUCCGACGAUCGCUUCGAUAUCCGCAUGCUAGGACCCAGCAAAUCCAAAUCCUAUGUCAUGGCCUCCAGCAUCCAGGGUGGGUCCUUGGGACUUUUCUUAGGAGGGACUUUCUGAGCCUCGUGGAGACACACGUUUGUCCAAAACACACGCAUGGGAGAUAGGGUACCCCUGAAAGCAAGGAAAGGAGCCCAGCUGUGGCCUGGUAGCACCUGCCGGCACCAGUGAUCUCACGUCUCUUGUGGUCUUGGAGUCAAAUAGCACAUCAUACUAGAGAUGCGCUCAAGGGCCUGCUCUUGCGGUCGCACUAGUGUGGAAUUCUCGGGUGUCAAGG
# B13: ENSMUSG00000042529.323|Kcnj12 (ssRNA)
# RNA: GGGAGUUCUACAGUCCGACGAUCGCUUCGAUAUCCGCAUGCUAGAUGCUGUAUUUUCAAAUUCUCCUGCCCUCUUUUCCCCUUUUUCCCUGUAUUUAUUUAUUGCUUGUGCUAAAGACCAAACUAGCCGCCCCCUUUAGUGCACCCAAUGGAGGAAGCCACUGAGGGGGGAGCCGUGUGCCUGUGCCAGGCAGGAAAGCUUGGCCCCUGGGAAGUGUGUGAGAAGGAAAACCAGGGUGUGUGUGCACGCAUGUGCAGACGUGCUCACACGAUCGUCUCCCUGUGUGGGAAACUUGGUAUGCAGCUCUUGCGGUCGCACUAGUGUGGAAUUCUCGGGUGUCAAGG
# Molecular target: TDP-43 (Homo sapiens, UniProt Q13148 1-414)
# Test: RNA Bind-n-Seq with designed 260-mer pool; 25 mM Tris-HCl, 150 mM KCl, 3 mM MgCl2, BSA (printed 500 mg/mL), 20 units/mL SUPERase IN; pH not stated; 500 nM RNA pool, 1 h, 4 C; TDP-43 5, 50, 500 nM; high values mean tight binding
# Conditions: protein: recombinant; tags: SBP (GST cleaved off with PreScission; pGEX-GST-SBP)
# In short: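 For each oligo, R gives binding as its mapped-read-normalized abundance after pulldown divided by its abundance in input. Bead-captured SBP-tagged TDP-43 (5, 50 or 500 nM) was incubated with 500 nM of an in vitro-transcribed 260-nt 3′ UTR oligo pool for 1 h at 4 °C in 25 mM Tris-HCl, 150 mM KCl, 3 mM MgCl2, BSA and SUPERase IN on streptavidin beads. Washed, biotin-eluted RNA was reverse transcribed, PCR-amplified and sequenced.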
# Chain of TDP-43 (Q13148 whole entry): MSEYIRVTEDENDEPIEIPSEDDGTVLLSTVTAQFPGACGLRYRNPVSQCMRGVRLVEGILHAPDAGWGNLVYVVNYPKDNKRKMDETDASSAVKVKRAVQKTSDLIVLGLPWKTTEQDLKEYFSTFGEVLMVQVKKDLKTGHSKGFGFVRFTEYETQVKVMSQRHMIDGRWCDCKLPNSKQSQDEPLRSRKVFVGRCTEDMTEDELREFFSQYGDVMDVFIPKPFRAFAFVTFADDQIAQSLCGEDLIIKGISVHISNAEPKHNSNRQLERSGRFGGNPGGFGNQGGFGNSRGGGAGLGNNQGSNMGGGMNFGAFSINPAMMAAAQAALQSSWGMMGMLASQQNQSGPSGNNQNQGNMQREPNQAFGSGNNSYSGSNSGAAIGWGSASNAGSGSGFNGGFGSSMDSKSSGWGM
row,Binder,binding signal
1,B1,2.02 R (bound/input frequency ratio)
2,B2,0.798 R (bound/input frequency ratio)
3,B3,0.798 R (bound/input frequency ratio)
4,B4,0.367 R (bound/input frequency ratio)
5,B5,0.462 R (bound/input frequency ratio)
6,B6,2.12 R (bound/input frequency ratio)
7,B7,5.96 R (bound/input frequency ratio)
8,B8,7.87 R (bound/input frequency ratio)
9,B9,6.06 R (bound/input frequency ratio)
10,B10,4.5 R (bound/input frequency ratio)
11,B11,8.23 R (bound/input frequency ratio)
12,B12,0.293 R (bound/input frequency ratio)
13,B13,2.13 R (bound/input frequency ratio)
